{"source": "PubChem BioAssay (NCI)", "note": "This is part of a sample that, as a whole, favours compounds with a hit. Of some 83,000 tested, about 20% had one in any assay.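 Values shown are percent growth following 48 h exposure of cells in 96-well plates to a single concentration of compound; below 10 was considered active.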 Calls of active or inactive are those of the source."}
{"test_system": "OVCAR-4 ovarian", "test": "NCI-60 one-dose screen, 48 h (100 = growth as untreated, 0 = no growth, -100 = all killed)", "conditions": "10 µM unless noted"}
{"smiles": "Cc1nc2c(nnn2-c2ccccc2)c2nc(-c3ccc(Cl)cc3)oc(=O)c12", "growth": "114% (inactive)"}
{"smiles": "Clc1ccc(N/N=C(/c2ccccc2)c2ccccn2)nc1", "growth": "24.5% (inactive)"}
{"smiles": "COc1ccc(-c2nnc(SCC(=O)Nc3ccc(C(=O)/C=C/c4cc(OC)c(OC)c(OC)c4)cc3)n2-c2ccccc2)cc1OC", "growth": "-49% [100 µM] (active)"}
{"smiles": "CCc1ccc(C(=Nc2ccc(N(C)C(=O)CN3CCN(C)CC3)cc2)c2c(O)[nH]c3ccc(C(=O)OC)cc23)cc1", "growth": "-61.3% (active)"}
{"smiles": "Cc1ccc(C(C)C)c(OCc2ccc(C(=O)N/N=C/c3cccc(O)c3O)cc2)c1", "growth": "27.8% (inactive)"}
{"smiles": "C/C(=N\\Nc1ccc(Cl)cn1)c1ccc2ccccc2n1", "growth": "36.8% (inactive)"}
{"smiles": "CCOC(=O)c1ccc2n1CCCc1cnc(NC(C)=O)nc1-2", "growth": "104% (inactive)"}
{"smiles": "COC(=O)c1ccc2[nH]c(O)c(C(=Nc3ccc(N(C)C(=O)CN4CCN(C)CC4)cc3)c3ccc(C)cc3)c2c1", "growth": "-64.3% (active)"}
